Measured values from PubChem BioAssay AID1159580 (chemical genetic matrix, 2015).
Values joined by “and” are separate entries in the source; they are usually repeats but may differ in a detail not shown here. Equal entries are not always repeated. Screen size: about 5,500 compounds; about 2,000 (36%) were called active. About 18% were inconclusive and are not listed. Rule as the data show it: active = normalized growth mostly below about 0.91 (no sharp cut-off); inconclusive = no clear call, values can overlap the other calls; inactive = mostly above about 0.92. The list shows a part of the results.

Assay: chemical genetic growth profiling, strain panel (AID 1159580);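 also: tested at 20 µM; growth read once vehicle control cultures reached saturation at 30 °C; 1 = growth at the plate median or of vehicle wells; lower values mean less growth of the strain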
Details: S. cerevisiae deletion strains, growth OD

Measured: normalized growth

COC(=O)/C(=C1\OC(=O)C(c2ccccc2)=C1O)c1ccccc1
inactive: locus YAL013W, strain DEP1, active compounds read low 1.01 | locus YAL021C, strain ccr4, active compounds read low 0.979 | locus YAL026C, strain drs2, active compounds read low 0.979 | locus YAL030W, strain snc1, active compounds read low 0.981 | locus YBL061C, strain skt5, active compounds read low 0.977 | locus YBR009C, strain hhf1, active compounds read low 1 | locus YBR021W, strain FUR4, active compounds read low 0.963 | locus YBR023C, strain chs3, active compounds read low 0.976 | locus YBR171W, strain sec66, active compounds read low 0.987 | locus YBR229C, strain ROT2, active compounds read low 0.993 | locus YBR231C, strain swc5, active compounds read low 0.985 | locus YBR279W, strain paf1, active compounds read low 0.984 | locus YCL011C, strain gbp2, active compounds read low 0.979 | locus YCL016C, strain dcc1, active compounds read low 0.981 | locus YCL029C, strain bik1, active compounds read low 0.987 | locus YCL061C, strain MRC1, active compounds read low 0.966 | locus YCL069W, strain vba3, active compounds read low 0.968 | locus YCR088W, strain abp1, active compounds read low 0.962 | locus YDL005C, strain med2, active compounds read low 0.974 | locus YDL035C, strain GPR1, active compounds read low 1 | locus YDL040C, strain nat1, active compounds read low 0.969 | locus YDL074C, strain BRE1, active compounds read low 1.03 | locus YDL101C, strain DUN1, active compounds read low 1.01 | locus YDL134C, strain PPH21, active compounds read low 0.998 | locus YDL185W, strain tfp1, active compounds read low 0.987 | locus YDL192W, strain arf1, active compounds read low 1 | locus YDR001C, strain nth1, active compounds read low 0.958 | locus YDR069C, strain doa4, active compounds read low 1.01 | locus YDR101C, strain arx1, active compounds read low 1 | locus YDR137W, strain rgp1, active compounds read low 0.967 | locus YDR150W, strain NUM1, active compounds read low 0.987 | locus YDR159W, strain sac3, active compounds read low 0.974 | locus YDR162C, strain NBP2, active compounds read low 1.02 | locus YDR195W, strain ref2 0.943 | locus YDR297W, strain sur2, active compounds read low 0.977 | locus YDR318W, strain mcm21, active compounds read low 0.986 | locus YDR334W, strain swr1, active compounds read low 0.971 | locus YDR335W, strain msn5, active compounds read low 0.982 | locus YDR388W, active compounds read low 0.993 | locus YDR392W, strain spt3, active compounds read low 0.972 | locus YDR502C, strain sam2, active compounds read low 1.01 | locus YEL003W, strain gim4, active compounds read low 0.985 | locus YEL037C, strain rad23, active compounds read low 0.973 | locus YEL061C, strain CIN8 (second series), active compounds read low 0.964 | locus YEL061C, strain CIN8, active compounds read low 0.984 | locus YER015W, strain faa2, active compounds read low 0.967 | locus YER016W, strain bim1, active compounds read low 0.984 | locus YER110C, active compounds read low 0.997 | locus YER111C, strain swi4, active compounds read low 0.976 | locus YER155C, strain BEM2 (second series), active compounds read low 1 | locus YER155C, strain BEM2, active compounds read low 0.994 | locus YER167W, strain BCK2, active compounds read low 0.999 | locus YFR010W, strain ubp6, active compounds read low 0.991 | locus YGL078C, strain dbp3, active compounds read low 0.993 | locus YGL086W, strain mad1, active compounds read low 1.01 | locus YGL167C, strain pmr1, active compounds read low 0.951 | locus YGL173C, strain kem1, active compounds read low 0.993 | locus YGL227W, strain vid30, active compounds read low 0.977 | locus YGL240W, strain doc1, active compounds read low 1.02 | locus YGL248W, strain PDE1, active compounds read low 1 | locus YGL253W, strain hxk2, active compounds read low 0.968 | locus YGR078C, strain PAC10, active compounds read low 1.03 | locus YGR135W, strain pre9, active compounds read low 0.995 | locus YGR229C, strain SMI1, active compounds read low 0.98 | locus YGR252W, strain gcn5, active compounds read low 0.984 | locus YHR013C, strain ard1, active compounds read low 0.963 | locus YHR027C, strain rpn1, active compounds read low 0.976 | locus YHR030C, strain SLT2, active compounds read low 0.99 and 0.914 | locus YHR079C, strain IRE1 (second series), active compounds read low 0.991 | locus YHR079C, strain IRE1, active compounds read low 0.912 | locus YHR094C, strain hxt1, active compounds read low 0.989 | locus YHR129C, strain ARP1, active compounds read low 0.989 | locus YHR142W, strain chs7, active compounds read low 0.93 | locus YHR200W, strain rpn10, active compounds read low 0.988 | locus YIL066C, strain RNR3, active compounds read low 1.01 | locus YIL073C, strain SPO22, active compounds read low 1.05 | locus YIL125W, strain kgd1, active compounds read low 0.974 | locus YIR030C, strain dcg1, active compounds read low 0.998 | locus YJL092W, strain hpr5, active compounds read low 0.959 | locus YJL095W, strain BCK1 (second series), active compounds read low 0.973 | locus YJL095W, strain BCK1, active compounds read low 1.05 and 0.936 | locus YJL115W, strain asf1, active compounds read low 0.974 | locus YJL129C, strain trk1, active compounds read low 0.917 | locus YJL134W, strain LCB3, active compounds read low 0.991 | locus YJL154C, strain vps35, active compounds read low 0.957 | locus YJL164C, strain tpk1, active compounds read low 0.986 | locus YJL166W, strain qcr8, active compounds read low 0.993 | locus YJL168C, strain set2, active compounds read low 0.996 | locus YJL187C, strain SWE1 (second series), active compounds read low 1.04
